Activity calls are given as the source filed them. Rule for the calls: active = hit-call score of the fitted dose curve at least 0.9, where 1 is the maximum; inactive = score below 0.9.
Legend:
[1] = read-out: Vascular endothelial growth factor receptor 2 (Homo sapiens) (UniProt P35968); assay: BSK_4H_VEGFRII: BioMAP Diversity Plus: 4H Assay for Vascular endothelial growth factor receptor 2 (VEGFR2) Biomarker Activity (AID 2283031); details: primary human endothelial cells (HUVEC); actives raise or lower the signal
Outline: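 In this multiplexed HUVEC system, biomarker ELISA was performed after 24 h chemical exposure. Parallel SRB staining (TCA fixation, 560 nm) tracked cytotoxicity; DMSO served as baseline.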

[2] = read-out: Vascular cell adhesion molecule 1 (VCAM1), VCAM1 (gene 7412); assay: BSK_4H_VCAM1: BioMAP Diversity Plus: 4H Assay for Vascular cell adhesion molecule 1 (VCAM1) Biomarker Activity (AID 2283033); details: primary human endothelial cells (HUVEC); actives raise or lower the signal
Outline: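 ELISA read-out of VCAM-1 on human umbilical vein endothelium 24 hours after chemical dosing; gain or loss of signal was fitted relative to DMSO, with sulforhodamine B staining of parallel cultures flagging overt cytotoxicity.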

[3] = read-out: Interferon-gamma inducible Protein 10 (IP10), CXCL10 (gene 3627); assay: BSK_BE3C_IP10: BioMAP Diversity Plus: BE3C Assay for Interferon-gamma inducible Protein 10 (IP10) Biomarker Activity (AID 2283034); details: primary human bronchial epithelial cells; actives raise or lower the signal
Outline: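 Chemical is dosed onto human lung bronchial epithelial primary cells, cultures are incubated 24 h, and IP-10 is then quantified by ELISA. Gain or loss of signal is fitted in both directions relative to DMSO.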

[4] = read-out: Monokine induced gamma interferon (MIG), CXCL9 (gene 4283); assay: BSK_BE3C_MIG: BioMAP Diversity Plus: BE3C Assay for Monokine induced gamma interferon (MIG) Biomarker Activity (AID 2283035); details: primary human bronchial epithelial cells; actives raise or lower the signal
Outline: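 ELISA read-out of MIG in human lung bronchial epithelial primary cultures, 24 h post-dosing. Bidirectional curve fit vs DMSO baseline.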

[5] = read-out: Transforming growth factor beta 1 (TGFb1), TGFB1 (gene 7040); assay: BSK_BE3C_TGFb1: BioMAP Diversity Plus: BE3C Assay for Transforming growth factor beta 1 (TGFb1) Biomarker Activity (AID 2283036); details: primary human bronchial epithelial cells; actives raise or lower the signal
Outline: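 Primary human lung bronchial epithelial cells; compound exposure 24 h; TGF-b1 by ELISA; bidirectional fit, DMSO baseline. Parallel SRB total-protein staining for cytotoxicity.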

[6] = read-out: Plasminogen activator inhibitor-1 (PAI1), SERPINE1 (gene 5054); assay: BSK_BE3C_PAI1: BioMAP Diversity Plus: BE3C Assay for Plasminogen activator inhibitor-1 (PAI1) Biomarker Activity (AID 2283037); details: primary human bronchial epithelial cells; actives raise or lower the signal
Outline: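 Primary human lung bronchial epithelial cells; chemical dosing; 24 h; PAI-1 measured by ELISA; bidirectional fit referenced to DMSO as negative control.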

[7] = read-out: Urokinase-type plasminogen activator receptor (uPAR), PLAUR (gene 5329); assay: BSK_BE3C_uPAR: BioMAP Diversity Plus: BE3C Assay for Urokinase-type plasminogen activator receptor (uPAR) Biomarker Activity (AID 2283039); details: primary human bronchial epithelial cells; actives raise or lower the signal
Outline: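 Human bronchial epithelial primary cells; chemical exposure 24 h; uPAR by ELISA; bidirectional fit vs DMSO control.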

[8] = read-out: Interleukin-6 (IL6), IL6 (gene 3569); assay: BSK_CASM3C_IL6: BioMAP Diversity Plus: CASM3C Assay for Interleukin-6 (IL6) Biomarker Activity for (AID 2283040); details: primary human coronary artery smooth muscle cells; actives raise or lower the signal
[9] = read-out: Tissue plasminogen activator (tPA), PLAT (gene 5327); assay: BSK_BE3C_tPA: BioMAP Diversity Plus: BE3C Assay for Tissue plasminogen activator (tPA) Biomarker Activity (AID 2283041); details: primary human bronchial epithelial cells; actives raise or lower the signal
Outline: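 Primary human lung bronchial epithelial cultures receive test chemical; after 24 h, tPA is quantified by ELISA, and gain or loss of signal is fitted bidirectionally relative to DMSO baseline.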

[10] = read-out: Interleukin-8 (IL8), CXCL8 (gene 3576); assay: BSK_CASM3C_IL8: BioMAP Diversity Plus: CASM3C Assay for Interleukin-8 (IL8) Biomarker Activity (AID 2283042); details: primary human coronary artery smooth muscle cells; actives raise or lower the signal;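 note: IL-8 protein level quantified by ELISA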
[11] = read-out: Human Leukocyte Antigen - DR isotype (HLADR), HLA-DRA (gene 3122); assay: BSK_CASM3C_HLADR: BioMAP Diversity Plus: CASM3C Assay for Human Leukocyte Antigen - DR isotype (HLADR) Biomarker Activity (AID 2283043); details: primary human coronary artery smooth muscle cells; actives raise or lower the signal;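 note: cell-surface HLA-DR protein level quantified by ELISA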
[12] = read-out: Macrophage colony-stimulating factor (MCSF), CSF1 (gene 1435); assay: BSK_CASM3C_MCSF: BioMAP Diversity Plus: CASM3C Assay for Macrophage colony-stimulating factor (MCSF) Biomarker Activity (AID 2283044); details: primary human coronary artery smooth muscle cells; actives raise or lower the signal;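 note: M-CSF protein amount quantified by ELISA after 24 h exposure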
[13] = read-out: Low-density lipoprotein receptor (LDLR), LDLR (gene 3949); assay: BSK_CASM3C_LDLR: BioMAP Diversity Plus: CASM3C Assay for Low-density lipoprotein receptor (LDLR) Biomarker Activity (AID 2283045); details: primary human coronary artery smooth muscle cells; actives raise or lower the signal;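 note: LDLR protein level on the cell surface quantified by ELISA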
[14] = read-out: Monocyte Chemoattractant Protein-1 (MCP1), CCL2 (gene 6347); assay: BSK_CASM3C_MCP1: BioMAP Diversity Plus: CASM3C Assay for Monocyte Chemoattractant Protein-1 (MCP1) Biomarker Activity (AID 2283046); details: primary human coronary artery smooth muscle cells; actives raise or lower the signal;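 note: MCP-1 level quantified by ELISA 24 h after dosing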
[15] = BSK_CASM3C_Proliferation: Cell Proliferation Assessment in the BioMAP Diversity Plus: CASM3C Assay (AID 2283047); details: primary human coronary artery smooth muscle cells;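 note: sulforhodamine B total protein stain as relative cell number at 560 nm; sub-confluent cells exposed 48 h before staining; fitted both ways against DMSO so gain or loss of cell number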
[16] = read-out: Monokine induced gamma interferon (MIG), CXCL9 (gene 4283); assay: BSK_CASM3C_MIG: BioMAP Diversity Plus: CASM3C Assay for Monokine induced gamma interferon (MIG) Biomarker Activity (AID 2283048); details: primary human coronary artery smooth muscle cells; actives raise or lower the signal;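 note: MIG protein level measured by ELISA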
[17] = read-out: serum amyloid A (SAA), SAA1 (gene 6288); assay: BSK_CASM3C_SAA: BioMAP Diversity Plus: CASM3C Assay for serum amyloid A (SAA) Biomarker Activity (AID 2283049); details: primary human coronary artery smooth muscle cells; actives raise or lower the signal;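 note: SAA protein level quantified by ELISA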
[18] = BSK_CASM3C_SRB: Viability Assessment in the BioMAP Diversity Plus: CASM3C Assay (AID 2283050); details: primary human coronary artery smooth muscle cells;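 note: total protein by SRB staining as cytotoxicity measure in parallel cultures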
[19] = read-out: urokinase plasminogen activator (uPA), PLAU (gene 5328); assay: BSK_BE3C_uPA: BioMAP Diversity Plus: BE3C Assay for urokinase plasminogen activator (uPA) Biomarker Activity (AID 2283038); details: primary human bronchial epithelial cells; actives raise or lower the signal;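 note: uPA protein level quantified by ELISA in cell cultures; uPA read one day after compound addition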
Outline: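 Using confluent primary human lung bronchial epithelial cultures, we dosed chemicals, waited 24 h, then ran a uPA ELISA, fitting bidirectionally against DMSO.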

Measured: AC50

CN1C(=O)N(c2ccccc2Br)Cc2cnc(Nc3ccc4c(c3)OCC(CO)O4)nc21 (stereo not given)
active: [2] 15.2 µM | [3] 19.3 µM | [4] 34.7 µM | [5] 20 µM | [6] 1.63 µM | [7] 1.23 µM | [8] 20 µM | [9] 4.46 µM | [10] 14.3 µM | [11] 11.5 µM | [12] 5.62 µM | [13] 37.8 µM | [14] 9.73 µM | [15] 1.27 µM | [16] 32.3 µM | [17] 5.98 µM | [18] 20 µM
inactive: [1]

O=C(O)Cn1c(=O)n(Cc2ccc(Br)cc2F)c(=O)c2ccc(Cl)cc21
active: [9] 11.5 µM
not listed: [19]
inactive: all other assays above

Cc1occc1C(=O)Nc1ccc(C(=O)N2CCC(F)(F)/C(=C\C(=O)N3CCC(N4CCCCC4)CC3)c3ccccc32)cc1
active: [2] 9.44 µM | [13] 10.8 µM
not listed: [5] | [19]
inactive: all other assays above

Cc1ccc2oc(CN(Cc3ccccc3)C(=O)Nc3c(F)cc(F)cc3F)c(-c3ccc(Cl)cc3)c2c1
inactive: all assays above

CCCCCCCC[Si](OCC)(OCC)OCC
active: [2] 21.6 µM | [3] 26.3 µM | [15] 35.4 µM
not listed: [19]
inactive: all other assays above

O=C1CCC(C2CCCCC2)CC1
active: [3] 29.6 µM
not listed: [19]
inactive: all other assays above

CN(C)C(=O)C1(N2CCCCC2)CCN(CC[C@@]2(c3ccc(Cl)c(Cl)c3)CN(C(=O)c3ccccc3)CCO2)CC1
active: [2] 30.8 µM | [3] 16.4 µM | [4] 31.2 µM | [5] 32.3 µM | [6] 24.4 µM | [7] 12 µM | [8] 31.2 µM | [9] 17.3 µM | [10] 32.4 µM | [11] 18.1 µM | [12] 31.3 µM | [13] 4.45 µM | [14] 28.6 µM | [15] 15.7 µM | [16] 29.9 µM | [17] 33.3 µM | [18] 27.2 µM
inactive: [1]

O=C(O)Cc1cc(I)c(Oc2ccc(O)c(I)c2)c(I)c1
active: [2] 18.7 µM | [3] 10.3 µM | [4] 33.9 µM | [6] 15.2 µM | [7] 32.8 µM | [8] 29.6 µM | [9] 15.9 µM
inactive: all other assays above

Reference: PubChem BioAssay (EPA / NIEHS)
